# Source: PubChem BioAssay
# An excerpt weighted towards active compounds, which were near 21% of everything screened.
# NS1 inh – qHTS Assay for Inhibitors of Influenza NS1 Protein Function; 270,000 tested, 0.4% active; Potency, µM (series often up to 46.1 µM); AID 2326, 2010; further: actives are rising curves; nearly all actives have a fitted effect of over 50% in size
#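 OD600 was taken as the measure of yeast growth restored by compound in an NS1-expressing S. cerevisiae strain. Cells had been washed out of glucose medium and diluted 1:100 into galactose -URA medium, pH 6.0.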
# SARS PLP yeast – qHTS of Yeast-based Assay for SARS-CoV PLP; AID 485353, 2010; 330,000 tested, 0.19% active; S. cerevisiae expressing SARS-CoV PLpro, growth rescue; Potency, µM (series often up to 32.9 µM), most hits filed as activators; further: nearly all actives have a fitted effect of over 55% in size
# Pf growth 48h – Primary qHTS for delayed death inhibitors of the malarial parasite plastid, 48 hour incubation; P. falciparum luciferase growth in erythrocytes, 48 h; Potency, µM (titrated, usually from 28.7 µM), usual class: inhibitors; 310,000 tested, 5.9% active; active means well fitted inhibition curve with a large enough effect; inconclusive means small, poorly fitted or top-dose-only effect, or another doubt; inactive means no such curve, though single readings can be large or run the other way
#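 A one-generation exposure of luciferase-tagged malaria parasites in RPMI 1640/Albumax erythrocyte culture, 37 C and 5% CO2. Inhibition is inferred from decreased luminescence after adding detection reagent.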
# Cycloheximide cs – Cycloheximide Counterscreen for Small Molecule Inhibitors of Shiga Toxin; cell reporter, cycloheximide protein synthesis inhibition counterscreen; max response, %; 300,000 tested, 12% active; in the data active means max response mostly above about 13%, no sharp cut-off; inactive means mostly below about 14%; further: read at 38.3 µM for the half of the compounds with a filed dose
# Shiga toxin inh – A qHTS for Small Molecule Inhibitors of Shiga Toxin | inhibition, % at 38.7 µM | Vero cells, Shiga toxin protein synthesis inhibition reporter | AID 2315, 2010 | 290,000 tested, 9.2% active; in the data active means inhibition mostly above about 28%, no sharp cut-off; inactive means mostly below about 43%
# Pf growth 96h – Primary qHTS for delayed death inhibitors of the malarial parasite plastid, 96 hour incubation; AID 504834, 2011; Potency, µM (titrated, usually from 28.7 µM), hits mostly inhibitors; 320,000 tested, 6.9% active; P. falciparum luciferase reporter growth, 96 h; active means well fitted inhibition curve with a large enough effect; inconclusive means small, poorly fitted or top-dose-only effect, or another doubt; inactive means no such curve, though single readings can be large or run the other way
#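 P. falciparum expressing integrated firefly luciferase grown in erythrocytes (2% hematocrit, 0.05% parasitemia final) with compounds for 96 hours at 37 C, 5% CO2. Growth inhibition read as loss of luminescence after adding luciferase detection reagent.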
# Hits are given with their value; 0 = inactive; ? = inconclusive; - = not tested or not shown; [ ] = remark or other dose. Unless noted, the call rests on the fitted dose curve.
SMILES,NS1 inh,SARS PLP yeast,Pf growth 48h,Cycloheximide cs,Shiga toxin inh,Pf growth 96h
COc1ccc(C(=O)Nc2ccc(C3CC3(Cl)Cl)cc2)cc1 (stereo not given),0,0,0,21,0,0[1.15 µM]
COCCOC(=O)C1=C(C)NC(C)=C(C(=O)OCCOC)C1/C=C/c1ccccc1OC,0,0,?,0,0,9.3µM
Cc1cccc2c1N(N=O)CCC2,0,0,0,0,0,0
CCN(CC)C(=O)c1ccc2c(=O)n(Cc3cccc(Br)c3)c(=S)[nH]c2c1,0,0,?,0,0,0
O=C(OCC(=O)c1cccs1)c1ccc(NC(=O)c2ccco2)cc1,0,0,0,59,0,0
CCN1CCN(S(=O)(=O)c2ccc(Cl)c(C(=O)N(CC)Cc3ccccc3)c2)CC1,-,0,?,-,-,0
CCn1c(C)nc2cc(C(=O)n3cc(C(=O)c4cc(F)ccc4O)cn3)ccc21,0,0,0,0,0,0.83µM
COc1ccccc1C1NC(=O)c2ccccc2O1 (stereo not given),?,0,0,0,0,?
FC(F)(F)c1cccc(OCC2CNC(=S)O2)c1 (stereo not given),0,0,0,0,0,0
COc1ccc(NC(=O)c2cccnc2NCCc2ccccc2)cc1,0,0,?,0,0,1.5µM
Nc1c(C(=O)N2CCOCC2)sc2nc3c(cc12)CCC3,0,0,0,26.2,68.4,0
COc1ccc(C(=O)NC(C)c2nnc(SCc3ccc(Cl)c(Cl)c3)n2C)cc1 (stereo not given),0,0,?,0,0,12µM
CC(=O)c1cnc(Nc2ccc(C)cc2)s1,0,0,0,30.3,45.4,0
Cc1ccc(Cl)cc1NC(=O)Cn1nc(-c2cccs2)ccc1=O,0,0,0,0,0,?
COCCCNC(=O)c1cc2c(-c3ccc(Cl)cc3)nn(C)c2s1,0,0,-,0,0,0
Clc1ccc(N/N=C/c2cccnc2)cc1,0,0,0,0,30,?
O=C(Nc1nc(-c2ccccn2)cs1)c1ccc(F)c(S(=O)(=O)N2CCOCC2)c1,-,0,1.5µM,-,-,0.83µM
N#Cc1c(Nc2cccc(F)c2)sc2c(O)cc(=O)[nH]c12,0,0,0,0,0,0
Cc1ccc(CNS(=O)(=O)c2ccc3c(c2)n(C)c(=O)n3C)cc1,0,0,0,0,0,0
CCOc1ccccc1-c1ccc(C(=O)NCc2ccccc2)o1,0,0,?,0,0,7.4µM
CSc1nc(-c2ccccc2)cn1-c1ccc(NC(C)=O)cc1,-,0,0,34.6,79.2,0
Cc1ccc(NC(=O)c2ccco2)c([N+](=O)[O-])c1,-,0,0,40.6,107.4,?
COC(=O)C1SCC2C(=O)N(Cc3ccc(Cl)c(Cl)c3)CC(=O)N21 (stereo not given),-,0,0,0,0,0
O=C(NCc1ccccn1)C(=O)Nc1nc(C23CC4CC(CC(C4)C2)C3)cs1,0,0,0,0,0,0
COc1ccc(CCN2CC(C(=O)NCCc3cccnc3)CCC2=O)cc1 (stereo not given),0,0,0,0,0,?
SMILES,NS1 inh,SARS PLP yeast,Pf growth 48h,Cycloheximide cs,Shiga toxin inh,Pf growth 96h
COC(=O)c1cc(OC)c(OC)cc1NC(=S)N1CCN(c2ccccn2)CC1,0,0,?,0,0,0
CCOc1ccc(S(=O)(=O)NC(C)C(=O)NCc2cccnc2)cc1 (stereo not given),0,0,0,0,0,0
CCNS(=O)(=O)c1ccc(S(=O)(=O)N(Cc2ccccn2)C2CCCCC2)cc1,0,0,?,0,0,0
OC(CN1CCN(c2ccccc2F)CC1)c1ccc(F)cc1 (stereo not given),0,0,?,9.9,0,?
COc1ccc(C2C(C(=O)c3ccco3)=C(O)C(=O)N2c2nnc(C)s2)cc1OC (stereo not given),0,0,0,0,0,0
COc1ccc(F)cc1S(=O)(=O)Nc1cccc(C(=O)O)c1,0,0,0,0,0,0
O=C(COC(=O)c1ccccc1F)Nc1ccc(S(=O)(=O)N2CCOCC2)cc1,-,0,-,-,-,-
O=C(NCCc1ccccc1)c1c(F)c(F)c(F)c(F)c1F,0,0,0,0,32.5,0
CCOc1ccc(-c2nc(N)ncc2-c2ccc(OC)cc2)c(O)c1,0,0,?,0,0,?
CCN(CCO)Cc1cc(=O)oc2cc3c(cc12)CCC3,-,0,0,0,0,0
COc1ccccc1Cc1nc(-c2ccc(Br)o2)no1,0,0,-,34,0,0
CCN(C(=O)c1cccs1)c1nc(-c2ccc(OC)cc2)cs1,-,0,0,43,101,?
CCCCCNC(=O)c1cn(CC)c2cc(N3CCN(C)CC3)c(F)cc2c1=O,0,0,?,0,0,14.7µM
CN(C)c1ccc(C(=O)NCC(c2cccs2)N2CCOCC2)cc1 (stereo not given),-,0,-,-,-,-
COC(=O)c1c(Cl)c2n3ccccc3c(C)c(-c3ccccc3)c-2c1C(=O)OC,0,0,?,0,0,10.4µM
CC(=O)N1CC23C=CC(CC2CC12CCCCCC2)O3 (stereo not given),0,0,0,0,0,?
Cc1ccc2nc(Nc3nc(CSc4nnc(C)s4)cc(=O)[nH]3)nc(C)c2c1,0,0,?,0,0,3.3µM
O=C(NC(=S)NCC1CCCO1)c1cccs1 (stereo not given),0,?,0,12,0,0
Cc1ccc(C)c(C(=O)CSc2nc(C)cc(=O)[nH]2)c1,0,0,0,0,0,0
O=C(NCC(=O)N1CCOCC1)c1ccc(Br)o1,-,0,0,-,-,0
Cc1ccc(SCCC(=O)N(C)C)cc1,?,0,0,17,0,0
COc1cc(OC)c(C2=NOC(C(=O)N3CCCc4ccccc43)C2)cc1Cl (stereo not given),0,0,-,0,0,8.3µM
O=C(c1ccccc1)c1ccc(OCCCCN2CCCCC2)cc1,0,0,0,0,0,-
CCC(C(=O)NC1CCCC1)N(C(=O)Cn1nnc(-c2ccc(C)o2)n1)c1ccc(F)cc1 (stereo not given),0,0,0,0,0,11.7µM
NS(=O)(=O)c1ccc(CCNC(=O)C(=O)C2C(=O)Nc3ccccc32)cc1 (stereo not given),0,0,0,0,0,0
SMILES,NS1 inh,SARS PLP yeast,Pf growth 48h,Cycloheximide cs,Shiga toxin inh,Pf growth 96h
COc1ccc(CNc2ccc(N3CCOCC3)cc2)cc1,?,0,0,22,0,0
CC1CCN(CCc2nc3cc(NC(=O)Nc4ccccc4)ccc3n2C)CC1,0,0,6.57µM,35.2,110.7,?
Cc1cc(C)n(C(=O)CNC(=O)C2COc3ccccc3O2)n1 (stereo not given),0,0,0,0,0,0
O=C(COC(=O)/C=C/c1cn(-c2ccccc2)nc1-c1ccc2c(c1)OCCO2)NC1CCS(=O)(=O)C1 (stereo not given),0,0,?,0,0,?
COc1ccccc1N1CCN(C(=O)c2cc(-c3ccc(Cl)cc3)on2)CC1,0,0,0,0,0,0
CCn1c(=O)c2c(nc3n2CCCN3c2cccc(C)c2)n(C)c1=O,0,0,0,0,0,0
CCOCC(=O)Nc1nc2ccc(S(C)(=O)=O)cc2s1,0,0,0,32.7,53.6,0
Cc1ccc(/C=C2/Sc3ccc(C(=O)NCc4ccccn4)cc3NC2=O)cc1,0,0,0,0,0,?
